A word on the inhibition: it is the relative decrease from the control value, in per cent.

Assay [1] deals with Serine/threonine-protein kinase pim-2 (Homo sapiens) (UniProt Q9P1W9). Conditions: at 1 µM.
In assay [2] the target is Serine/threonine-protein kinase pim-3 (Homo sapiens) (UniProt Q86V86). The conditions noted are these: at 0.1 µM.
The target is the same in assay [3]. The conditions noted are these: at 1 µM.
The target of assay [4] is T1, MAP kinase-activated protein kinase 5 (Homo sapiens) (UniProt Q8IW41).
T1 sequence (whole entry): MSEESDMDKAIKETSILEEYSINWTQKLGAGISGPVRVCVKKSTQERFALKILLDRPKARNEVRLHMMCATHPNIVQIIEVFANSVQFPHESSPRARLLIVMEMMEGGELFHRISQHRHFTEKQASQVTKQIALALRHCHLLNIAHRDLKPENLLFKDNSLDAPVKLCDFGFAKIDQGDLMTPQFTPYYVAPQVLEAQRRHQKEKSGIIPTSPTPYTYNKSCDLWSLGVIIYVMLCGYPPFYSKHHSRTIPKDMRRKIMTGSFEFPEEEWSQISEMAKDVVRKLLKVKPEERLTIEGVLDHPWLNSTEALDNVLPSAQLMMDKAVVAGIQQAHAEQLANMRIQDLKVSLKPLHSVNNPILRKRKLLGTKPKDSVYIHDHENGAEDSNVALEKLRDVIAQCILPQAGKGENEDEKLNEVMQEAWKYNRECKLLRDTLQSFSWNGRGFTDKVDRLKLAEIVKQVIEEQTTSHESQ
Conditions: at 0.1 µM.

For assay [5], the target named is T1, MAP kinase-activated protein kinase 5 (Homo sapiens). Conditions: at 1 µM.
The target in assay [6] is Serine/threonine-protein kinase SIK1 (Homo sapiens) (UniProt P57059). The conditions noted are these: at 0.1 µM.
Assay [7] shares this target. The conditions noted are these: at 1 µM.
The target of assay [8] is Serine/threonine-protein kinase SIK2 (Homo sapiens) (UniProt Q9H0K1). The conditions noted are these: at 0.1 µM.
Assay [9] has the same target. The conditions noted are these: at 1 µM.
In assay [10] the target is T2, Serine/threonine-protein kinase TBK1 (Homo sapiens) (UniProt Q9UHD2).
T2 sequence (whole entry): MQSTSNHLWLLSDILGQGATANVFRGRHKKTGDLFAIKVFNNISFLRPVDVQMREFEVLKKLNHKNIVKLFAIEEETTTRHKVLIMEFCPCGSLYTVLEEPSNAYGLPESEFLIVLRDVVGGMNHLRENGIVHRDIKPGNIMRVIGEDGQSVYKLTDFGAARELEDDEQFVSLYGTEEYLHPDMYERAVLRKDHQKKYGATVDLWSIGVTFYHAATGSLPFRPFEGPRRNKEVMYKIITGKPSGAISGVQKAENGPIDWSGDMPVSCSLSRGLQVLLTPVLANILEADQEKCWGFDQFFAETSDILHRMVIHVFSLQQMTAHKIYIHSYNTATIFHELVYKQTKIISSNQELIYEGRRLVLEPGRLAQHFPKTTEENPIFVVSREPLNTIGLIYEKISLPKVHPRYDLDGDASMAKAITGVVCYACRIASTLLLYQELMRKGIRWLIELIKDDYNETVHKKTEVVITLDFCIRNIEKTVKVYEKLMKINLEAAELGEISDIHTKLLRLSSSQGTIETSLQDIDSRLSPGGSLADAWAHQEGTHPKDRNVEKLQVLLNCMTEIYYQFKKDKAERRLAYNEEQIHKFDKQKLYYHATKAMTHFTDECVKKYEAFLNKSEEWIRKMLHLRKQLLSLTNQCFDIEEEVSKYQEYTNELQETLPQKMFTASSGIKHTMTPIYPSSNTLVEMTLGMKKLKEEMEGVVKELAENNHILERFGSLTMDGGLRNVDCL
The conditions noted are these: at 0.1 µM.

The target in assay [11] is T2, Serine/threonine-protein kinase TBK1 (Homo sapiens). Conditions: at 1 µM.
The target of assay [12] is T3, Testis-specific serine/threonine-protein kinase 1 (Homo sapiens) (UniProt Q9BXA7).
T3 sequence (whole entry): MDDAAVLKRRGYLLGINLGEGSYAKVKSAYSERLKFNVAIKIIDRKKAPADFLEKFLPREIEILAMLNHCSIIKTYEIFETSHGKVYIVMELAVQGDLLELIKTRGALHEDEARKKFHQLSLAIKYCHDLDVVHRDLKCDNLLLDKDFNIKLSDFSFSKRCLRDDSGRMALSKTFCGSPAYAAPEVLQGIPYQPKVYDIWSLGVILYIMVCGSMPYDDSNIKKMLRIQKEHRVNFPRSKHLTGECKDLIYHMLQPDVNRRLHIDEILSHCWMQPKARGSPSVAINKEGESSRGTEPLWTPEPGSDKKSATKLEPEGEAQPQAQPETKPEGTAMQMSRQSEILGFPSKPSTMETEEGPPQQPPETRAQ
Conditions: at 0.1 µM.

Assay [13] has as its target T3, Testis-specific serine/threonine-protein kinase 1 (Homo sapiens). Conditions: at 1 µM.
Assay [14] concerns the target T4, Testis-specific serine/threonine-protein kinase 2 (Homo sapiens) (UniProt Q96PF2).
T4 sequence (whole entry): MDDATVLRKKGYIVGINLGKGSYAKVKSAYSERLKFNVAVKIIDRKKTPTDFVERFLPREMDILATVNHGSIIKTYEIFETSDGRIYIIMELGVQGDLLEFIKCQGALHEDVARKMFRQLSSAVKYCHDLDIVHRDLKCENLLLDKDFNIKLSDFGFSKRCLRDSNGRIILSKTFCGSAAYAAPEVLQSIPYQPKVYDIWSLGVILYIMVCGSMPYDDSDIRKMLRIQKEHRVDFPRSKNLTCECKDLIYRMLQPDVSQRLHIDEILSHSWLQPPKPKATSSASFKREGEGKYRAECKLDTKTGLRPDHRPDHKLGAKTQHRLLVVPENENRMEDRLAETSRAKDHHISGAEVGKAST
Conditions: at 0.1 µM.

In assay [15] the target is T4, Testis-specific serine/threonine-protein kinase 2 (Homo sapiens). Conditions: at 1 µM.
For assay [16], the target named is Casein kinase I isoform alpha (Homo sapiens) (UniProt P48729). Conditions: at 0.1 µM.
The target is the same in assay [17]. The conditions noted are these: at 1 µM.
Assay [18] concerns the target Casein kinase I isoform gamma-1 (Homo sapiens) (UniProt Q9HCP0). The conditions noted are these: at 0.1 µM.
For assay [19] the target is unchanged. The conditions noted are these: at 1 µM.
Assay [20] has as its target Casein kinase I isoform gamma-2 (Homo sapiens) (UniProt P78368). The conditions noted are these: at 0.1 µM.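 Also: values are mean inhibition figures reported as part of the GSK PKIS dataset.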

Serine/threonine-protein kinase SIK2 (Homo sapiens), sequence (Q9H0K1 whole entry, looked up): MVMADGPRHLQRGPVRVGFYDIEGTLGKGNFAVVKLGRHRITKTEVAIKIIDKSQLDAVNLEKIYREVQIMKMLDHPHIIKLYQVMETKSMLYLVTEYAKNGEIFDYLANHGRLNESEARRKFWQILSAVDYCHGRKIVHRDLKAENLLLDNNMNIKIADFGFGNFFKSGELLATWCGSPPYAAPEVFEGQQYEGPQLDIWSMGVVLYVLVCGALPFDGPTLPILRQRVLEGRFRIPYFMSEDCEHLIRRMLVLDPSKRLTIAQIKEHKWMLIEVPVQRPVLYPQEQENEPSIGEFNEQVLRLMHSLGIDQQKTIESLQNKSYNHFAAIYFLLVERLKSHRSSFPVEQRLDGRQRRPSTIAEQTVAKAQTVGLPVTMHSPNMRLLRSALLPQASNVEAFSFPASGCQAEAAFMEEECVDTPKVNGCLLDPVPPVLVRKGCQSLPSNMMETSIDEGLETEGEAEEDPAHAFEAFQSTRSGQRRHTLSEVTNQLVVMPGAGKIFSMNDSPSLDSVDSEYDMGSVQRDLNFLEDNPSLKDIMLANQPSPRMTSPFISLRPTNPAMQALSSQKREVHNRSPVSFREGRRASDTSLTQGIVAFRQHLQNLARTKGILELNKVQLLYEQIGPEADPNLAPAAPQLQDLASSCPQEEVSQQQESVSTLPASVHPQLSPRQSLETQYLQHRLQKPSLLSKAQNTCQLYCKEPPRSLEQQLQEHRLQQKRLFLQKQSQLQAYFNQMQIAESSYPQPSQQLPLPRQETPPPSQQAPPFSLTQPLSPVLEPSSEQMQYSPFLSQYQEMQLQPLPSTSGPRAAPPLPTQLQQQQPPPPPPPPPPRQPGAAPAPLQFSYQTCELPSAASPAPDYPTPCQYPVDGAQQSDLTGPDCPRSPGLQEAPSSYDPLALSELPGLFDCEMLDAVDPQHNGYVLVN
Serine/threonine-protein kinase SIK1 (Homo sapiens), sequence (P57059 whole entry): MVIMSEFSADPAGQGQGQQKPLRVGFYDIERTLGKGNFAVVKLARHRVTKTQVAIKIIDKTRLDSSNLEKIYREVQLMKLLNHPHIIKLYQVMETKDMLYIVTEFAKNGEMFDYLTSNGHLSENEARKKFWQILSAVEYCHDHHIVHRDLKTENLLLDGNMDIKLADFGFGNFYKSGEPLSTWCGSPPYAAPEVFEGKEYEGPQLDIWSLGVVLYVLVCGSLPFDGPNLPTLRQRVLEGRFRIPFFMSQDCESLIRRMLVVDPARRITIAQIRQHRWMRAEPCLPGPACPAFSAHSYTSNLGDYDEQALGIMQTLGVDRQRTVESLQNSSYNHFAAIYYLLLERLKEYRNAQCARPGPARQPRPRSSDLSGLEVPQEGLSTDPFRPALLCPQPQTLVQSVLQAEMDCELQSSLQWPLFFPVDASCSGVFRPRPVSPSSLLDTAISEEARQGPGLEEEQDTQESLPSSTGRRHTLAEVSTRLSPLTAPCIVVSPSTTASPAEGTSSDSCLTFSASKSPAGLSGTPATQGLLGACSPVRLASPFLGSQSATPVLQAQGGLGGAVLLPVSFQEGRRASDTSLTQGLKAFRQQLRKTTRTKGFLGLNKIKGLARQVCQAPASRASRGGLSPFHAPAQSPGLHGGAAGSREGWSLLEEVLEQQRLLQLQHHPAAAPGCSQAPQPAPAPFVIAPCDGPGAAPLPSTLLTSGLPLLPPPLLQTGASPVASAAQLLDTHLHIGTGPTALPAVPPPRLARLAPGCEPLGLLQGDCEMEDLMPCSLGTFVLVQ
Casein kinase I isoform gamma-2 (Homo sapiens), sequence (P78368 whole entry, looked up, canonical isoform): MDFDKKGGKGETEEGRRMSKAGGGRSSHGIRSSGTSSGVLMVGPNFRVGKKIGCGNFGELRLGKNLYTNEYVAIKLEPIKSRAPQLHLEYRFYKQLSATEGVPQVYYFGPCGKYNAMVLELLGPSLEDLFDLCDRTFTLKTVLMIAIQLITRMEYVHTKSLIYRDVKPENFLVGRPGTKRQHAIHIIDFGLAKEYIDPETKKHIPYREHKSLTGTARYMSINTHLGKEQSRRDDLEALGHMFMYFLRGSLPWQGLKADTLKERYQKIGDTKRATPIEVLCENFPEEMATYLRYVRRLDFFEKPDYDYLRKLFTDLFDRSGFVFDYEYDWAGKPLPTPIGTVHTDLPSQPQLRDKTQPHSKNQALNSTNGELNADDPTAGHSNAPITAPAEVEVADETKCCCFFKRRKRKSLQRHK
Serine/threonine-protein kinase pim-2 (Homo sapiens), sequence (Q9P1W9 whole entry, looked up): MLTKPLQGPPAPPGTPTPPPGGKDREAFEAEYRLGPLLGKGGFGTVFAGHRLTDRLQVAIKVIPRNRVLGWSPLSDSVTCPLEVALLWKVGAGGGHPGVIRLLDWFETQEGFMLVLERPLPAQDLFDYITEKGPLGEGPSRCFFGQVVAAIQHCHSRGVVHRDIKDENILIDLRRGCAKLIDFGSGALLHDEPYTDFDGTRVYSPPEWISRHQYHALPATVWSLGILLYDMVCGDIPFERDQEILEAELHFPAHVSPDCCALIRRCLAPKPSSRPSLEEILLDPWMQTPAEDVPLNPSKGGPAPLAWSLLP
Casein kinase I isoform gamma-1 (Homo sapiens), sequence (Q9HCP0 whole entry, looked up, canonical isoform): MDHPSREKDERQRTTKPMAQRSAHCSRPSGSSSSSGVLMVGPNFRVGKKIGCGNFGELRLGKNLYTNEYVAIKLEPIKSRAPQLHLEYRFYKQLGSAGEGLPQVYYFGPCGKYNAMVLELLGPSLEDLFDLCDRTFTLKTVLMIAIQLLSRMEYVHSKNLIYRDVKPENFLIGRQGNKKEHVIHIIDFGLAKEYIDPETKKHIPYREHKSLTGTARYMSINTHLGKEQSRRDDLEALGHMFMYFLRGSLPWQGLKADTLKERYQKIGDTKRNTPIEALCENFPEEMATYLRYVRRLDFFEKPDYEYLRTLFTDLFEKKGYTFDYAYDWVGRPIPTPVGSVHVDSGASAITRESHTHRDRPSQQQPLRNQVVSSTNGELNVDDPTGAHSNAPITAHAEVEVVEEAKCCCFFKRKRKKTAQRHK
Casein kinase I isoform alpha (Homo sapiens), sequence (P48729 2-337 limits assumed): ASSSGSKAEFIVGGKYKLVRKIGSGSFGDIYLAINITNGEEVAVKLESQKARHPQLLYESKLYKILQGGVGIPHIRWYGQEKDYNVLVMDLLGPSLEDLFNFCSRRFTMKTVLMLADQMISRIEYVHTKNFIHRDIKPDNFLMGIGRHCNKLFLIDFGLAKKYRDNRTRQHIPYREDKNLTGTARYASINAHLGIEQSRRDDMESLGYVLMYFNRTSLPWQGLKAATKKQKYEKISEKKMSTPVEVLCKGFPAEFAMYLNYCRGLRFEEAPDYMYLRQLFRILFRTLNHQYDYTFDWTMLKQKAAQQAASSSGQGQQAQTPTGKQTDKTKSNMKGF

Take `CCn1c(-c2nonc2N)nc2cnc(Oc3cccc(NC(=O)c4ccc(N(C)C)cc4)c3)cc21`: the inhibition in assay [1] was 1.39%; in [2] it was -0.12%; in assay [3] it was 1.67%; in assay [4], 0.33%; in assay [5], -1.26%; in assay [6], 1.57%. The inhibition turned out to be 2.47% in assay [7]; 4.79% in assay [8]; 4.74% in assay [9]; 0.53% in assay [10]; 6.31% in [11]; 10.9% in [12]. In addition, the inhibition is 52.2% in [13]; -0.81% in assay [14]; -0.76% in assay [15]; 2.09% in assay [16]; 7.22% in assay [17]; 1.44% in [18]. Besides, the inhibition in [19] was found to be 1.65%; in assay [20], 1.06%.

For `COc1cc2ncn(-c3cc(OCc4ccccc4C(F)(F)F)c(C(=O)N(C)C)s3)c2cc1OC`, the inhibition is 0.27% in [1]; -0.34% in assay [2]; 0.56% in [3]; 0.07% in assay [4]; 0.04% in [5]; 2.6% in assay [6]. For the same compound, the inhibition was 15.2% in assay [7]; 4.39% in assay [8]; 9.54% in [9]; 2.13% in assay [10]; 0.81% in assay [11]; 1.76% in assay [12]. The inhibition is 1.34% in [13]; 0.13% in assay [14]; 0.32% in assay [15]; 0.11% in [16]; 0.76% in [17]; -0.13% in assay [18]. Also, the inhibition was 0.81% in assay [19] and 0.13% in assay [20].

As for `COc1ccc(-c2cc3c(N)ncnc3o2)cc1`, the inhibition in assay [1] was 2.23%; in assay [2] it was 1.44%; in [3], 6.86%; in assay [4], -0.43%; in assay [5], -0.51%; in assay [6], -3.64%. The inhibition was 12% in assay [7]; 5.43% in [8]; 7.33% in [9]; 0.41% in [10]; 1.62% in [11]; -1.68% in assay [12]. Besides, the inhibition in assay [13] was 1.43%; in [14], -1.12%; in assay [15] it was -0.58%; in assay [16], -2.35%; in assay [17] it was -1.14%; in assay [18] it was -1.13%. Moreover, the inhibition in assay [19] was -0.49%; in assay [20] it was -0.59%.

For `CS(=O)(=O)CCNCc1ccc(-c2ccc3ncnc(Nc4ccc(OCc5ccccc5)c(C(F)(F)F)c4)c3c2)o1`, the inhibition is 1.13% in [1]; -1.28% in [2]; -0.2% in assay [3]; 1.1% in [4]; 1.66% in assay [5]; 4.5% in assay [6]. The inhibition turned out to be 6.16% in assay [7]; 4.8% in assay [8]; 2.29% in assay [9]; 0.23% in assay [10]; 1.05% in assay [11]; 3.83% in assay [12]. Moreover, the inhibition was 3.88% in assay [13]; 0.53% in [14]; 0.75% in assay [15]; 2.27% in assay [16]; 0.82% in [17]; 3.86% in [18]. The inhibition was 8.13% in [19] and 3.82% in assay [20].

For `CN1CCC(n2cnc(-c3ccc(F)cc3)c2-c2ccnc(Nc3ccccc3)n2)CC1`, the inhibition came to 0.35% in assay [1]; 1.06% in [2]; 5.66% in [3]; 1.06% in assay [4]; 1.42% in [5]; 3.13% in [6]. Further, the inhibition in assay [7] is 4.66%; in [8], 7.17%; in [9], 22.9%; in assay [10] it was 0.4%; in [11], 2.8%; in [12], 3.05%. Further, the inhibition in assay [13] amounted to 3.21%; in assay [14], 2.5%; in assay [15], 2.86%; in [16] it was 53.5%; in assay [17] it was 83.6%; in assay [18] it was 7.05%. For the same compound, the inhibition worked out at 42% in assay [19] and 4.57% in assay [20].

Turning to `O=S(=O)(CCNCc1ccc(-c2ccc3ncnc(Nc4ccc(OCc5cccc(F)c5)c(Cl)c4)c3c2)o1)c1ccccc1`, the inhibition was 0.58% in [1]; -0.16% in [2]; 1.33% in assay [3]; 2.07% in assay [4]; 2.09% in assay [5]; 3.17% in assay [6]. Further, the inhibition in assay [7] stood at 9.64%; in assay [8] it was 2.1%; in [9] it was 6.58%; in [10], 4.82%; in assay [11], 5.89%; in [12] it was 4.61%. For the same compound, the inhibition in assay [13] was found to be 5.43%; in assay [14], 2.59%; in assay [15], 3.64%; in assay [16], 4.43%; in assay [17] it was 6.02%; in assay [18], 4.93%. Besides, the figures for the inhibition in assay [19] and in assay [20] were 6.77% and 4.49%, respectively.

Values taken from ChEMBL document CHEMBL1961873, “Compounds: GSK PKIS; Assays: Nanosyn kinase panel” (2012).
